From PubChem BioAssay
A selection: hits, their analogues and other compounds. The true share with any hit is near 2.2%.
MOR-DOR ag = agonists of human mu-delta opioid receptor heterodimerization | P35372+P41143 | cells, OPRM1-OPRD1 heterodimerization, luminescence | activation, % at 9.3 µM | 340,000 compounds, 0.3% hits | AID 504326; in the data active = activation above about 18%;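 also: 0% = vehicle-treated cells and 100% = reference agonist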
OPRM1-OPRD1 inv = mu-delta opioid heterodimer inverse agonism. P35372+P41143. cell-based MOR-DOR heterodimer luminescence. inhibition, % at 9.3 µM. 340,000 compounds, 0.21% hits. AID 504357; in the data active = inhibition above about 22%, passing the limit was not always enough;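 also: 0% = cells with DMSO and 100% = wells without cells with DMSO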
HGIII-sPLA2 inh = Blocks human group III sPLA2 activity. Q9NZ20. QFRET BODIPY PC-A2 liposome hydrolysis, fluorescence. inhibition, % at 12.2 µM. 370,000 compounds, 0.56% hits;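 active = inhibition above mean plus 3 SD of compounds lying within the high and low control bounds, cut at about 19% in these data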;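 also: 0% = median of test compound wells and 100% = no enzyme DMSO wells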
HTR5A inv ctr = inverse agonist of human HTR5A in OPRM1-OPRD1 counter-screen | P47898 | HTR5A cell line, luminescence, inverse agonism | inhibition, % at 9.3 µM | 340,000 compounds, 0.083% hits; in the data active = inhibition mostly above about 23%, no sharp cut-off; inactive = mostly below about 18%;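 also: 0% = cells with DMSO and 100% = no-cell wells with DMSO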
Target sequence (P47898 whole entry, looked up): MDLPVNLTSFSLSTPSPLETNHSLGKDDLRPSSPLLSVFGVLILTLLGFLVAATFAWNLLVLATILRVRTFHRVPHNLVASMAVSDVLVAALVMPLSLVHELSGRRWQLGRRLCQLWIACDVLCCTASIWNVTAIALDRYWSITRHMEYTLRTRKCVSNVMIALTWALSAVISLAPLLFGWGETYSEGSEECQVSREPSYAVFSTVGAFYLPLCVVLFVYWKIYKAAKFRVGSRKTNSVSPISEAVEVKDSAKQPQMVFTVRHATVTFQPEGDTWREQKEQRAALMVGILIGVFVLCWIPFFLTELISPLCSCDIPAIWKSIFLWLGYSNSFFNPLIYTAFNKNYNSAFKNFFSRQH
HTR5A ag = counter-screen for OPRM1-OPRD1 agonists: human HTR5A agonism | 340,000 compounds, 0.61% hits | P47898 | HTR5A agonist assay, luminescence, cell-based | AID 504692 | activation, % at 9.3 µM; in the data active = activation mostly above about 9.5%, no sharp cut-off; inactive = mostly below about 7.6%;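 also: 0% = cells with vehicle only and 100% = reference agonist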
m5-HT2A agonist = activates the mouse 5-HT2A serotonin receptor. AID 624169. activation, % at 7.6 µM. CHO-K1 mHTR2A beta-arrestin complementation, luminescence; percent of 30 µM serotonin response. P35363. 360,000 compounds, 0.66% hits;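 active = activation above a run cutoff, the mean activation of all tested compounds plus 3 SD, cut at about 14% in these data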;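 also: 0% = plate median of compound wells and 100% = 30 µM serotonin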
OPRM1-D1 inv cf = OPRM1-OPRD1 heterodimer inverse agonism, confirmation; shares compounds with OPRM1-OPRD1 inv; cells expressing OPRM1/OPRD1 heterodimer, luminescence; inhibition, % at 9.3 µM; 580 compounds, 20% hits; AID 504900; in the data active = inhibition above about 32%;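 also: 0% = cells with DMSO and 100% = wells lacking cells with DMSO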
HTR5A inv count = counter-screen for OPRM1-OPRD1 inverse agonists: human HTR5A inverse agonism; 580 tested, under 10 active; AID 504914; shares compounds with OPRM1-OPRD1 inv; HTR5A-expressing cells, luminescence; inhibition, % at 9.3 µM; call rule not given here;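 also: 0% = cells with DMSO and 100% = no-cell wells with DMSO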
An asterisk follows results filed as active.

COCCNC(=O)c1c(N)[nH]c(C(=O)c2ccc(Br)cc2)c1-c1c(OC)ccc2ccccc12 was read as HGIII-sPLA2 inh 6.
`COc1ccc(C2Nc3ccccc3C(=O)N2Cc2ccc(C)o2)cc1COc1c(C)cccc1C` (stereo unspecified) gave HGIII-sPLA2 inh 16.
Screening Cc1c(N=C2C(=O)Nc3ccccc32)c(=O)n(-c2ccccc2)n1C returned MOR-DOR ag -10, OPRM1-OPRD1 inv 52*, HGIII-sPLA2 inh 1, HTR5A inv ctr 18, HTR5A ag -6, m5-HT2A agonist 5, OPRM1-D1 inv cf 42* and HTR5A inv count 23.
For O=C(NC(=S)Nc1ccccc1O)c1cncc(Br)c1 the results were MOR-DOR ag -8, OPRM1-OPRD1 inv 41*, HGIII-sPLA2 inh 14, HTR5A inv ctr 10, HTR5A ag -4, m5-HT2A agonist -5, OPRM1-D1 inv cf -99 and HTR5A inv count -32.
Screening NNc1nc(-c2ccccc2)cc(-c2ccc(Br)cc2)n1 returned MOR-DOR ag -14, OPRM1-OPRD1 inv 70*, HGIII-sPLA2 inh -1, HTR5A inv ctr -18, HTR5A ag -11, m5-HT2A agonist 2, OPRM1-D1 inv cf 78* and HTR5A inv count 25.
CC1(C)NC(=O)N(CC(O)CN2CCOCC2)C1=O (stereo unspecified) was read as MOR-DOR ag -3, OPRM1-OPRD1 inv 15, HGIII-sPLA2 inh -1, HTR5A inv ctr -9, HTR5A ag -1 and m5-HT2A agonist 2.
`ON1C(c2ccc(Cl)cc2Cl)N(O)[C@H]2CCCC[C@H]21` (stereo partly specified) gave MOR-DOR ag -11, OPRM1-OPRD1 inv 63*, HGIII-sPLA2 inh 8, HTR5A inv ctr 7, HTR5A ag -3, m5-HT2A agonist 1, OPRM1-D1 inv cf inactive and HTR5A inv count 0.
For Cc1cc(CN2CCCC(C(=O)Nc3ccc(-c4nc5ccccc5[nH]4)cc3)C2)n[nH]1 (stereo unspecified) the results were MOR-DOR ag 1, OPRM1-OPRD1 inv -3, HGIII-sPLA2 inh -10, HTR5A inv ctr 5, HTR5A ag -3 and m5-HT2A agonist -8.
CCOC(=O)c1ccc(-n2c(N)c(C(=O)NCc3ccco3)sc2=S)cc1 was read as MOR-DOR ag -5, OPRM1-OPRD1 inv 30*, HTR5A inv ctr 11, HTR5A ag -2, m5-HT2A agonist -1, OPRM1-D1 inv cf -290 and HTR5A inv count -60.
`Cc1ccc(C(=O)COC(=O)CN2C(=O)C3C4CCC(C4)C3C2=O)cc1[N+](=O)[O-]` (stereo unspecified) gave MOR-DOR ag -9, OPRM1-OPRD1 inv 53*, HGIII-sPLA2 inh -6, HTR5A inv ctr 23, HTR5A ag -6, m5-HT2A agonist -3, OPRM1-D1 inv cf -32 and HTR5A inv count 5.
Screening FC(F)(F)c1ccc(N2CCN(Cc3ccc4c(c3)OCO4)CC2)nc1 returned MOR-DOR ag 4, OPRM1-OPRD1 inv -19, HGIII-sPLA2 inh 14, HTR5A inv ctr 5, HTR5A ag 9 and m5-HT2A agonist 2.
Screening CCC(OC(=O)C(C)N1C(=O)C(=O)c2ccccc21)C(=O)Nc1ccccc1OC (stereo unspecified) returned MOR-DOR ag -8, OPRM1-OPRD1 inv 48*, HGIII-sPLA2 inh 6, HTR5A inv ctr 2, HTR5A ag -4, m5-HT2A agonist 4, OPRM1-D1 inv cf 10 and HTR5A inv count 4.
`COC(=O)[C@]12C[C@H](CC(=O)NCc3cccc4ccccc34)C(=O)N(Cc3ccc(Cl)cc3Cl)C1=C[C@H](C1CCCC1)O[C@@H]2C` gave HGIII-sPLA2 inh -8.
Screening Cc1nc(-n2[nH]c3c(c2=O)CCCC3)[nH]c(=O)c1Cc1ccccc1 returned MOR-DOR ag -6, OPRM1-OPRD1 inv 37*, HGIII-sPLA2 inh 1, HTR5A inv ctr 28, HTR5A ag -6, m5-HT2A agonist -10, OPRM1-D1 inv cf 7 and HTR5A inv count 5.
Screening COC(=O)[C@]12C[C@H](CC(=O)N3CCN(C(=O)c4ccco4)CC3)C(=O)N(Cc3ccc(Cl)cc3Cl)C1=C[C@H](C1CCCC1)O[C@@H]2C returned HGIII-sPLA2 inh -5.
O=C1C2=C(c3ccccc31)[N+](=O)C1CCCCC1N2[O-] (stereo unspecified) was read as MOR-DOR ag -13, OPRM1-OPRD1 inv 56*, HGIII-sPLA2 inh 1, HTR5A inv ctr 17, HTR5A ag 2, m5-HT2A agonist 2, OPRM1-D1 inv cf 3 and HTR5A inv count 2.
`CN1C(=O)/C(=C/c2ccc(O)c([N+](=O)[O-])c2)N(C)C1=S` gave MOR-DOR ag -6, OPRM1-OPRD1 inv 33*, HGIII-sPLA2 inh -1, HTR5A inv ctr 11, HTR5A ag 5, m5-HT2A agonist 0, OPRM1-D1 inv cf 8 and HTR5A inv count 19.
`CCC(=O)OCCNc1cc(Sc2nc3ccccc3[nH]2)c2nonc2c1[N+](=O)[O-]` gave MOR-DOR ag -8, OPRM1-OPRD1 inv 43*, HGIII-sPLA2 inh -6, HTR5A inv ctr -9, HTR5A ag -10, m5-HT2A agonist -2, OPRM1-D1 inv cf -10 and HTR5A inv count -8.
Screening O=C(CSc1nnc(-c2cccnc2)n1-c1ccccc1)Nc1ccc2c(c1)OCCO2 returned HGIII-sPLA2 inh 3.
`N#CCC[C@@H]1CC[C@]2(CCCN(C(=O)c3ccccc3)C2)O1` gave HGIII-sPLA2 inh 16.
O=C1/C(=C/c2ccccc2)Nc2ccccc21 was read as MOR-DOR ag -7, OPRM1-OPRD1 inv 36*, HGIII-sPLA2 inh -7, HTR5A inv ctr 4, HTR5A ag -6, m5-HT2A agonist -2, OPRM1-D1 inv cf -25 and HTR5A inv count -10.
CC(C)[C@@H]1NC(=O)[C@H]2C[C@@]3(c4ccccc4)c4ccccc4N[C@H]3N2C1=O was read as HGIII-sPLA2 inh 9.
Screening CCCCN(C)C(=O)CSc1nnc(-c2cc(OC)c(OC)c(OC)c2)o1 returned HGIII-sPLA2 inh -3.
CC1(C)CC(=O)N(CC(=O)N2CCN(c3cccc(C(F)(F)F)c3)CC2)c2ccccc2S1(=O)=O was read as HGIII-sPLA2 inh 6.
Screening COc1cc(/C=N/Nc2ccc(F)cc2F)cc(OC)c1O returned MOR-DOR ag -6, OPRM1-OPRD1 inv 32*, HGIII-sPLA2 inh -14, HTR5A inv ctr 13, HTR5A ag -4, m5-HT2A agonist 7, OPRM1-D1 inv cf -12 and HTR5A inv count 1.
